Test results as given in PubChem BioAssay AID1508600 (Functional Genomics Laboratory (NCATS/FGL), 2020).
The campaign covered roughly 53,000 sequences. About 3,700 (7%) were called active.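 The calls were made as follows: active = gene knockdowns whose robust z-score for IL-1 alpha signal is at least 2 or at most -2, so actives lie on both sides; inactive = the rest.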 Only a selection was taken, and actives are over-represented in it overall.

Assay: Components of the Cytosolic LPS Sensing Pathway: Gene Identification via Genome-wide siRNA Screen;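 also: robust z of the log signal after scaling to non-targeting control siRNA wells of the plate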
Conditions: RAW264.7 macrophages, IL-1a HTRF, actives lie on both sides, screened at 100 nM (by protocol), cells primed 5 h with Pam3CSK4 first
Procedure, shortened: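 RAW264.7; siRNA 100 nM final, RNAiMAX, 48h 37 degrees C; Pam3CSK4 5 h; LipidA + TransIT-TKO 24 h; IL-1a HTRF; CellTiter-Glo viability; robust z vs negative-control median.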

z-score, inactive:
GGAAUAGUAACUCUUUCUCTT against Ehbp1l1 -0.0157
GGUUAAAUAUGUAAACCACTT against Slco2b1 0.0949
GCAGAGGGACAGUCUACAUTT against Rorc -0.534
GUUACCUCUGUGUUGUACUTT against Olfr60 -0.148
GGCAAAAUCCCAUACGAAATT against Itk 0.0298
GCUGAUCAAAUUGGCCUGUTT against Olfr984 -0.703
GGUAGAGCUGCACUUUGGATT against Hddc3 -1.43
GGGCAUUGAAGCAAAUAUATT against Tmprss15 0.323
GCCGUAGAUUUCCUUGAGUTT against Isca1 -0.0435
CCUUCAUUGGUUAGCAUGUTT against Rbl2 -0.424
GGUUUCAUUUUUCGAGGAGTT against Cit -0.269
GGAAAUUCUGGCAUAAAUUTT against Cd86 -0.732
CUACAGUGGCAAUAAUAUUTT against Rpl30 0.425
GAGAAAGAUAAUUACCUGGTT against Tnfrsf22 0.552
GGUUCUUUUCAGCUCAUUATT against Toporsl -0.0962
CCAAGUGGUACGACCAUGATT against Gcnt3 1.3
GGUACAAUGGCACUGUCACTT against Chrna5 -1.29
CCGAUUAAAAGAGUGUUUGTT against Nudt8 1.85
GCUAACUUACCCAAAGAAATT against Tnfaip3 1.41
GGAGAAGAAGGUUCUUGCCTT against Hoxb13 -1.03
GUCUUUGUUCAGGAGGUGATT against Ahnak 0.0593
GGCUCUAUAUCCAGCAGCATT against Srst -1.1
GGCACGAUUUGCUUAUUUUTT against Usf2 0.0682
CCUGCUAUGUAAUAUAGAUTT against Eef2k 0.0542
GCACGACACUCUGUGCAUCTT against Kyat3 0.6
GCAAAACUGAACAAAGUACTT against Xirp2 0.658
GGUCCUGAUGUUGAAGGCATT against Rinl 0.647
GGGAGACCCAAUGUCAUCATT against Dtx3 -1.25
GGAACAAAGACAUGUAUCATT against Zgpat -0.931
GGUGAUUUAGUUGUGUAAATT against Calcr 0.294
CCCUAAUAAAUUCCAAAUCTT against H2-Ke6 1.81
GGGCUCGUAAAGAAAGAAGTT against Cep41 -1.15
CCAUGGUUACCGUGUACUATT against Olfr1513 -0.312
GGAUGCUUGUGGACCUGUGTT against Olfr1123 1.14
GGAUCAGGAUUUAAUGAAUTT against Zc2hc1a -1.13
GGAAAUAUUGUCAUCAUGGTT against Olfr1302 -0.483
GGCAUUCUGAAAAAAUAGCTT against Rb1cc1 -1.55
GGUAGUGGCUUGAACAGGUTT against Vmn1r201 0.115
CCUAUACAUGCUACUGAACTT against Itga9 -0.723
GGCAUCUUCCUUUAAAAAGTT against Gar1 -0.708
GGACUUCGACAAACUGAAGTT against Zfp532 0.547
CCAAAAAGUUCAGUGUAAUTT against Rad9b -1.09
GGUUCCUCAUUUGUAGAUGTT against D830050J10Rik -1.19
CCUGAUACUAACAAGGAAATT against Afmid -0.625
GGCCUUGCUUUCAUAAAGUTT against Mrpl49 0.348
GGGUUUUUCAUAAACAAAGTT against Pdcd1lg2 -1.46
UGCCUCAAUCAUAAGUCCCTT against Olfr730 -0.551
GGCAACUUAAGUUUUACAGTT against Tmem170 -0.898
GGAAUUUGGUGCAGUGUCCTT against Utp15 -1.39
GGACUACUCUGCCAGAUGGTT against Fam71f1 0.0252
GCACUGUUCUCAAAGUUAATT against Ddx3x -0.248
GGGCAUUCAGCAGUUACAGTT against Lrriq4 0.521
GGGAUUUAAAAGGAAAUGUTT against Gbp7 -1.05
GCGUGAGAGAUACCGCCAUTT against Gnai2 -0.847
GUAAGCAGCAACAGAGGCUTT against Cd70 -0.558
GGUCUAUCUGAAGAACAGUTT against Xpo5 1.02
GGUAGCUCUGAGACAAUUCTT against Pkhd1l1 0.857
GCUGGUACAGCGUAUACCATT against Cep170b -1.03
GGAAACACCAGAGAAGUCCTT against Etf1 -0.56
GGAUGUAAAAUGCAGUUUATT against Tmsb4x 0.855
GCUGGUGGCAAUCAGAAAATT against Nppc 0.121
GGAGCUUUCUCAGAGGUGUTT against Camk1g -1.47
GGAGGUGUGGCAUCUGGAUTT against Gsn 1.19
GGUCCUGAAGAAGAUUGCATT against Hmox1 -0.72
GGUCAACUCCUUUAUGAGCTT against Apoa4 -0.238
GGAGCGAGAAGCUUUAGAATT against Ubxn1 0.61
CGAUCCUCAUCUUUAUAUATT against Agbl1 -0.33
GGAGAAGAAGGGAAAGCAUTT against Tub -1.4
GGACUCAUCUUUAUUAUUCTT against Olfr393 -0.324
CCAAGUAGAUAGGAAUUAUTT against Eps8 2
GGUGGUCUACUUAGGUUUATT against Sc5d 0.63
GGAUACCAUUGUGGUCGCATT against Hck -0.406
GCCCUGUAUUUUGAAUUACTT against Bmpr1b 0.0161
CCAAGUUUUUAUGCAGAUATT against Pip5k1b 1.6
GGAUCAAGAAAAGAUGAAATT against Galnt1 -0.858
GGAAUGAUGAAGAGUGUCCTT against Btla -0.0564
GGAUUUUAAACAAAAGACCTT against Stard13 0.718
CGGAUCUUGUCAAUAACCATT against Angptl1 0.295
GCAGGAGUAUUGCCAAGGATT against Csf1 -0.404
GGCAAGGAUAAGACAGUAGTT against Hs3st3b1 -0.354
GAAGUGAUGCUGCUAGUAGTT against A030005L19Rik -2
GGUUCUCGUGUGGCACACUTT against B3gat2 0.126
GGGACUUGUCCAUCCUUUUTT against Qrfprl -1.71
GGCAAGAUCUUCAAGUGAATT against Eef1g -0.809
GGGUGAAAAUGGCAUUGUUTT against Col1a2 0.56
GGCAGUGUACAUCUGGAUATT against Olfr611 1.85

z-score, active:
GGAAUUAUAAAAGACCACGTT against Kctd12b 2.39
GCUACACCGUAACAUGCUATT against Zer1 2.19
GCAGGAUCCUGAAACCAUGTT against Lrrc14 -2.09
GGACCGCCUUCAACAACAATT against Tpgs1 2.68
GGGAAUUUUGGAAGAGUCUTT against F630003A18Rik -3.23
GCUUUCUUACCAAGAGUCATT against Vsig8 -2.89
GGCAGUUAUUCAGAAUUGATT against Nfu1 -2.2
GGCAGAAAUUUGGAUACCATT against Plekha4 2.1
GCCCGUUCCACUUUUGGAGTT against Nedd1 2.2
GGAUCAGCAACAGUCUCCATT against 1700029M20Rik -2.01
GGAGCAGGACGAGAAUCAATT against Cdkn1c 3.62
GGAUUUAUCCUGGUGACUUTT against Cox20 2.49
GGAUCCGAACAUCCUCAGGTT against Hr -2.22
GGGCAUGAAAGAAUUCUUATT against D130040H23Rik -2.83
CCAUUCCAUGUCGAUGUCUTT against Prm2 -2.08
CCGAUGACGAACAGUUUGATT against Eif4ebp3 2.08
GCCUCUGUCAAGUCUUGGATT against Ftl1 -2.17
CCUCUACAUCAGAGUAUGATT against Defb21 2.22
GUUUGUGCUGUUAGGUUUUTT against Olfr1347 2.46
GGGAAGCUGAUUAUACAUUTT against Serpinf1 3.22
GGCCAGACAUGUUGAAGAATT against Ssna1 -2.42
GCUAGGUGGGCAACUGUAUTT against Lpar3 2.12
